Reference: PubChem BioAssay (NCATS)
Values without a mark were called inactive. Calls of active or inactive are those of the source.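 How the source made its calls: active means compounds whose dose series gives a full or clear partial fitted curve of increased nuclear translocation; inconclusive means weak partial curve or effect only at the top dose; inactive means no dose-dependent translocation response.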 Where a SMILES comes first, the peptide text is derived from it.

Target: Glucocorticoid receptor (Homo sapiens) (UniProt P04150)
Sequence (P04150 whole entry, looked up): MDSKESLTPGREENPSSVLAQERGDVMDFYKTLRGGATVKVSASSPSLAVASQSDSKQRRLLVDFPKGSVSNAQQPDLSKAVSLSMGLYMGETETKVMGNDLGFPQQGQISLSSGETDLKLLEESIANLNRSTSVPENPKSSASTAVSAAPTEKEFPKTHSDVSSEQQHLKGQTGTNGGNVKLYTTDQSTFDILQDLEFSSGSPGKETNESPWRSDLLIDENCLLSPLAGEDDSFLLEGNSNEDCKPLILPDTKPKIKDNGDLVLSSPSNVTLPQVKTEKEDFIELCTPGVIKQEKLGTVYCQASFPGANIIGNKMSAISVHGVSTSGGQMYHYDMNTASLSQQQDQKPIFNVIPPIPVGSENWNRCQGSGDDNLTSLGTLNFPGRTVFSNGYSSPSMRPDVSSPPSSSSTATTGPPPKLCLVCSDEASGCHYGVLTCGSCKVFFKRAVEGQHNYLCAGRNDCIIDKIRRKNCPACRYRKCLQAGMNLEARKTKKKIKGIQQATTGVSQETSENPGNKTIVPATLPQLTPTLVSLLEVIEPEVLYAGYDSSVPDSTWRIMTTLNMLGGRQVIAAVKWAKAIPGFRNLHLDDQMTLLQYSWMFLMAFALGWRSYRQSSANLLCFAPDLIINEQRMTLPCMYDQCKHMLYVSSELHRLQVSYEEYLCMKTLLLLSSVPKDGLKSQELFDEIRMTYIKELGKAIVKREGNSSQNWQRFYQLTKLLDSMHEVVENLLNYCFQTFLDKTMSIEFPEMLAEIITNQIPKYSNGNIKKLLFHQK
Experiment: GR-GFP Redistribution (AID 450)
Conditions: U2OS GR-GFP nuclear translocation, laser cytometry, 2 h
Potency means the concentration at half of the fitted maximal effect.

Structure (SMILES)	Potency
C/C=C1\C[C@H](C)[C@](O)(CO)C(=O)OCC2=CCN3CC[C@@H](OC1=O)[C@@H]23	> 46 µM
Oc1cc2c(cc1O)[C@H]1c3ccccc3CN[C@H]1CC2	> 46 µM
O=c1ccc2cc(O[C@@H]3O[C@@H](CO)[C@@H](O)[C@@H](O)[C@H]3O)c(O)cc2o1	> 46 µM
Cn1c(O)c(C(=O)c2ccccc2Cl)c(=O)n(C)c1=O	> 20.6 µM
C[C@@H]1CCC/C=C\[C@H]2C[C@H](O)C[C@@H]2[C@H](O)/C=C\C(=O)O1	> 46 µM
CCCCCCCCCCCCCC(=O)O[C@H]1[C@@H](C)[C@@]2(O)[C@@H](C=C(CO)C[C@]3(O)C(=O)C(C)=C[C@@H]23)C2C(C)(C)[C@]21OC(C)=O (stereo not given in full)	> 46 µM
CC(C)(C)[C@@]1(O)C[C@@H]2OC(=O)C[C@@]23C(=O)O[C@H]2OC(=O)[C@@H](O)[C@]231	> 46 µM
CC(C)[C@@]1(NC(=O)[C@@H]2C[C@H]3c4cccc5[nH]cc(c45)C[C@@H]3N(C)C2)O[C@@]2(O)[C@H]3CCCN3C(=O)[C@@H](Cc3ccccc3)N2C1=O	> 46 µM
O=c1cccc2n1C[C@@H]1C[C@H]2CN2CCCC[C@H]12	> 46 µM
Cc1c(N=Cc2c(O)n(CCc3ccc(F)cc3)c(=O)[nH]c2=O)c(=O)n(-c2ccccc2)n1C	> 20.6 µM
CN1CCC(OC(=O)C2c3ccccc3Oc3ccccc32)CC1	> 20.6 µM
CC1=CC(=O)C2=C(C)C[C@H](O)[C@@H]3[C@@H](OC(=O)[C@H]3C)[C@H]12	> 46 µM
COc1cc2c(cc1O)CCN[C@H]2C	> 46 µM
CC1=C2[C@@H]3OC(=O)[C@H](C)[C@H]3CC[C@@]2(C)C=CC1=O	> 46 µM
O=C(Nc1ccncc1)c1c(O)c2ccccc2n(Cc2ccccc2)c1=O	> 20.6 µM
CCN(CC)CCN=C(C)c1c(O)n(-c2ccccc2OC)c(=O)[nH]c1=O	> 20.6 µM
COc1cc2c(cc1O)-c1c(O)c(OC)cc3c1[C@H](C2)N(C)CC3	> 46 µM
CC[C@@H]1CN2CC[C@@H]1C[C@H]2[C@@H](O)c1ccnc2ccc(OC)cc12	> 46 µM

Structure (SMILES)	Potency
OC(Cc1ccccc1)(c1ccccc1)C1CN2CCC1CC2 (stereo not given)	> 20.6 µM
COc1cc2c(cc1OC)-c1c(OC)c(OC)c(CO)c3c1[C@H](C2)N(C)CC3	> 46 µM
CC(C)[C@@]1(NC(=O)[C@@H]2C=C3c4cccc5[nH]cc(c45)C[C@H]3N(C)C2)O[C@@]2(O)[C@@H]3CCCN3C(=O)[C@H](Cc3ccccc3)N2C1=O	> 20.6 µM
COC[C@H]1OC(=O)c2coc3c2[C@@]1(C)C1=C(C3=O)[C@H]2CCC(=O)[C@@]2(C)C[C@H]1OC(C)=O	0.838 µM (active)
CCOc1ccc(-n2c(O)c(C=Nc3ccc(N(CC)CC)cc3)c(=O)[nH]c2=O)cc1	> 20.6 µM
C[C@H]1C(=O)O[C@H]2CCN3CC=C(COC(=O)[C@](C)(O)[C@@]1(C)O)[C@H]23	> 46 µM
CC(C)C[C@H](NC(=O)[C@@H]1CCCN1C(=O)[C@@H](N)Cc1ccc(O)cc1)C(=O)NCC(N)=O (H-YPLG-NH2)	> 20.6 µM
C[C@H]1CCCC=CC2C[C@H](O)C[C@@H]2[C@H](O)/C=C\C(=O)O1 (stereo not given in full)	> 46 µM
COC1=C[C@H]2[C@@H]3Cc4ccc(OC)c(O)c4[C@@]2(CCN3C)CC1=O	> 46 µM
OC[C@H]1CCCN2CCCC[C@@H]12	> 46 µM
COCC(C)OC(=O)c1c(N)n(Cc2ccco2)c2nc3ccccc3nc12 (stereo not given)	> 20.6 µM
CC(C)(O)[C@H]1[C@H]2OC(=O)[C@@H]1[C@]1(O)C[C@H]3O[C@]34C(=O)O[C@H]2[C@]14C	> 46 µM
C=C1C/C(=C\C)C(=O)O[C@@H]2CCN3CC=C(COC(=O)[C@]1(C)O)[C@H]23	> 46 µM
COc1ccc(C[C@@H]2NC[C@H](O)[C@H]2OC(C)=O)cc1	> 46 µM
Oc1cc2c(cc1O)[C@H]1c3ccccc3CN[C@@H]1CC2	> 46 µM
COc1cc2c(cc1OC)-c1c(O)c(OC)cc3c1[C@@H](C2)N(C)CC3	> 46 µM
CCN1C[C@@]2(C)CC[C@H](O)[C@@]34[C@@H]5C[C@H]6[C@H](O)[C@@H]5[C@](O)(C[C@@H]6OC)[C@H](C[C@@H]23)[C@H]14	> 46 µM
